Reference: the supplement of paper PMC10849652
About 8,800 targets were measured; listed, in parts, are those with a hit and a random draw of the rest. About 0.5% of all pairs of compound and target were hits. A number with no mark means an inactive call.

Key:
Experiment in all cases: log2 fold change, soluble protein after heating vs DMSO (PISA); higher = thermal stabilisation; K562 lysate, 10 uM; active = over 0.2 and 3.5 SD of the protein, either way, in both replicates (recomputed)
crizotinib = compound: C[C@@H](Oc1cc(-c2cnn(C3CCNCC3)c2)cnc1N)c1c(Cl)ccc(F)c1Cl [crizotinib]
In short: (§1)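 Following dounce homogenisation of K562 pellets in PBS pH 7.4 with 1 mM MgCl2, crude extract at 1 mg/mL protein was incubated for 30 min with 10 μM compound. Aliquots were then heated for 3 min over 48°C-58°C and pooled, NP-40 was added to 0.5% at 4°C, and soluble protein was recovered as the supernatant at 21,000xg for 90 min. Channel-sum-equalised TMTpro 16plex LC-MS/MS quantified this protein. Each value, from duplicates, is a log-two fold change in thermal stability relative to solvent controls.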

doramapimod = compound: Cc1ccc(-n2nc(C(C)(C)C)cc2NC(=O)Nc2ccc(OCCN3CCOCC3)c3ccccc23)cc1 [doramapimod]
In short: as §1

quisinostat = compound: Cn1cc(CNCC2CCN(c3ncc(C(=O)NO)cn3)CC2)c2ccccc21 [quisinostat]
In short: as §1

[1] = compound: NC(=O)Nc1cc(-c2cccc(F)c2)sc1C(=O)N[C@H]1CCCNC1
In short: as §1

pictilisib = compound: CS(=O)(=O)N1CCN(Cc2cc3nc(-c4cccc5[nH]ncc45)nc(N4CCOCC4)c3s2)CC1 [pictilisib]
In short: as §1

[2] = compound: C[C@H](C1=CC=C(C=C1)C(=O)NC2=C3C=CNC3=NC=C2)N
In short: as §1

gandotinib = compound: Cc1cc(Nc2cc(CN3CCOCC3)c3nc(C)c(Cc4ccc(Cl)cc4F)n3n2)n[nH]1 [gandotinib]
In short: as §1

tozasertib = compound: Cc1cc(Nc2cc(N3CCN(C)CC3)nc(Sc3ccc(NC(=O)C4CC4)cc3)n2)n[nH]1 [tozasertib]
In short: as §1

bafetinib = compound: Cc1ccc(NC(=O)c2ccc(CN3CC[C@H](N(C)C)C3)c(C(F)(F)F)c2)cc1Nc1nccc(-c2cncnc2)n1 [bafetinib]
In short: as §1

[3] = compound: Cc1cccc(CC(=O)N2CCc3c2ccc(-c2cn(C)c4ncnc(N)c24)c3F)n1
In short: as §1

nilotinib = compound: Cc1cn(-c2cc(NC(=O)c3ccc(C)c(Nc4nccc(-c5cccnc5)n4)c3)cc(C(F)(F)F)c2)cn1 [nilotinib]
In short: as §1

[4] = compound: Cc1nc(Nc2n[nH]c3c2CN(C(=O)N[C@H](CN(C)C)c2ccccc2)C3(C)C)c2sccc2n1
In short: as §1

[5] = compound: Cc1ncc(-c2ccnc(Nc3ccc(S(C)(=O)=O)cc3)n2)n1C(C)C
In short: as §1

tipifarnib = compound: Cn1cncc1[C@@](N)(c1ccc(Cl)cc1)c1ccc2c(c1)c(-c1cccc(Cl)c1)cc(=O)n2C [tipifarnib]
In short: as §1

duvelisib = compound: C[C@H](Nc1ncnc2nc[nH]c12)c1cc2cccc(Cl)c2c(=O)n1-c1ccccc1 [duvelisib]
In short: as §1

dasatinib = compound: Cc1nc(Nc2ncc(C(=O)Nc3c(C)cccc3Cl)s2)cc(N2CCN(CCO)CC2)n1 [dasatinib]
In short: as §1

[6] = compound: Cn1cc(-c2ccc3c(c2)CCN3C(=O)Cc2cccc(C(F)(F)F)c2)c2c(N)ncnc21
In short: as §1

lapatinib = compound: CS(=O)(=O)CCNCc1ccc(-c2ccc3ncnc(Nc4ccc(OCc5cccc(F)c5)c(Cl)c4)c3c2)o1 [lapatinib]
In short: as §1

[7] = compound: NC(=O)c1cnc(N[C@@H]2CCCC[C@@H]2N)nc1Nc1cccc(-n2nccn2)c1
In short: as §1

[8] = compound: NC1(c2ccc(-c3nc4ccn5c(=O)[nH]nc5c4cc3-c3ccccc3)cc2)CCC1
In short: as §1

Chain of UniProt Q5H9F3 (Q5H9F3 whole entry, looked up): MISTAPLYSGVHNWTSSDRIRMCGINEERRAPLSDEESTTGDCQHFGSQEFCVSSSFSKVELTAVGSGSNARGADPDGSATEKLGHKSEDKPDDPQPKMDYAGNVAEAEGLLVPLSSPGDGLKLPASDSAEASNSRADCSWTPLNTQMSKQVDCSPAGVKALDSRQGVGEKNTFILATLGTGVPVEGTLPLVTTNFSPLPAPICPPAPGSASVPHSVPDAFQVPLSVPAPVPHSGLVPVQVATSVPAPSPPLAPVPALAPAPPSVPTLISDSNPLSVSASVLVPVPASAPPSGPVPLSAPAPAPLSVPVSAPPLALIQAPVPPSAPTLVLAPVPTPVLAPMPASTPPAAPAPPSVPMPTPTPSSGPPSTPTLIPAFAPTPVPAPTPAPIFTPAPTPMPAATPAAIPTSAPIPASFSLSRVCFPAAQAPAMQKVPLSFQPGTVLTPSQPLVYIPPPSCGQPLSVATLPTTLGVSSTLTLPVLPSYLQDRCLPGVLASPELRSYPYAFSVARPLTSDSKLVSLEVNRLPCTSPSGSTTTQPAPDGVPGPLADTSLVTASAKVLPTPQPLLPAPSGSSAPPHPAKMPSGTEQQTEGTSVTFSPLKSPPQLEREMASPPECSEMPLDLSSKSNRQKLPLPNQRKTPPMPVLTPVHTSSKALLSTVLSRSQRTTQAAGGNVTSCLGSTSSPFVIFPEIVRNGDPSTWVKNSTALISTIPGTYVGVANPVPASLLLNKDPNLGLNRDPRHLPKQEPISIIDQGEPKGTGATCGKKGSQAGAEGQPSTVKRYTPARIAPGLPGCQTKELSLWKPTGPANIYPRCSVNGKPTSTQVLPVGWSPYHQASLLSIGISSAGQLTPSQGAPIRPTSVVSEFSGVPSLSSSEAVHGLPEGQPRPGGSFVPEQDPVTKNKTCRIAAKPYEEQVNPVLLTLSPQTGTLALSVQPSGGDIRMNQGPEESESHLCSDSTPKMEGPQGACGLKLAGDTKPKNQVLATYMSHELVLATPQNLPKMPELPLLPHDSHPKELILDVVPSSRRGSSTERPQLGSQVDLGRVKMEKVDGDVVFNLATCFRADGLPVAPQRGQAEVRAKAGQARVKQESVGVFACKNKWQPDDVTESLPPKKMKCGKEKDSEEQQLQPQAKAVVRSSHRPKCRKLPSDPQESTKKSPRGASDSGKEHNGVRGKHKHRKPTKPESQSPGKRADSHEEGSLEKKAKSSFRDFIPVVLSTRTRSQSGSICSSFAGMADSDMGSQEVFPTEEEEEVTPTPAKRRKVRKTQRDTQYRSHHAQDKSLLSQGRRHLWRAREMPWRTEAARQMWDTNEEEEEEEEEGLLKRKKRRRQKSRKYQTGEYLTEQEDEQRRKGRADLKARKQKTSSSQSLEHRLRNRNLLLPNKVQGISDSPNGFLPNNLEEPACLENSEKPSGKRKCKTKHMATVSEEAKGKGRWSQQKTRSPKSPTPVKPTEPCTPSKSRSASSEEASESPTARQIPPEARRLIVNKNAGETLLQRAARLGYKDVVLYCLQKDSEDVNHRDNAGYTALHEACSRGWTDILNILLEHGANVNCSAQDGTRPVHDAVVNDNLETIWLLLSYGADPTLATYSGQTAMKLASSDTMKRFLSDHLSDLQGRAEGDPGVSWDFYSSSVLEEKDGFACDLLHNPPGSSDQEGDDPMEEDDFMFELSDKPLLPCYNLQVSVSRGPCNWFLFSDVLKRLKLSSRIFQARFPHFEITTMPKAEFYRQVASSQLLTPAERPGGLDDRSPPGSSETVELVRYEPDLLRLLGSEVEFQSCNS
Chain of UniProt Q8NDD1 (Q8NDD1 whole entry, looked up): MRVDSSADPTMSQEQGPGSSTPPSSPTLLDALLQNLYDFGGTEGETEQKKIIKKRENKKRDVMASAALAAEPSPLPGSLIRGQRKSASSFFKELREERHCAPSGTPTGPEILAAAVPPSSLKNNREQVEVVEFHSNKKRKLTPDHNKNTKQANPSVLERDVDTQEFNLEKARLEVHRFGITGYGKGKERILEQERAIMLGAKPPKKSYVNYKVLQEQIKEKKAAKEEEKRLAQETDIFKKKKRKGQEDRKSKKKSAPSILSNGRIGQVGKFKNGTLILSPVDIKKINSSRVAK
Chain of UniProt Q9H0Y0 (Q9H0Y0 whole entry, looked up): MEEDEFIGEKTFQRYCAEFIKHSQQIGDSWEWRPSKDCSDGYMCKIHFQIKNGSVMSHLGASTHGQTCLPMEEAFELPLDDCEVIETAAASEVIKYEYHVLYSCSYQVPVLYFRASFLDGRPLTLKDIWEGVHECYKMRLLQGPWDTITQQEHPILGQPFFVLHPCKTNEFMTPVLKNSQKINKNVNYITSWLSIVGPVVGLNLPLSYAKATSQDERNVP
Chain of UniProt Q7Z7K6 (Q7Z7K6 whole entry, looked up): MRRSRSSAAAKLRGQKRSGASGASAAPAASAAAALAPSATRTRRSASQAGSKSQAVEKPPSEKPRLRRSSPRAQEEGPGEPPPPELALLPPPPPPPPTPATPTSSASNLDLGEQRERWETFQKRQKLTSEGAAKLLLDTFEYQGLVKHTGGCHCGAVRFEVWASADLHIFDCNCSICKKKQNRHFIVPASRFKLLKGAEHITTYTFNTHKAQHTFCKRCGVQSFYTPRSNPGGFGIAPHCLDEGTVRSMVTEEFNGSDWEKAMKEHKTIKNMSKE
Chain of UniProt Q00537 (Q00537 whole entry, looked up): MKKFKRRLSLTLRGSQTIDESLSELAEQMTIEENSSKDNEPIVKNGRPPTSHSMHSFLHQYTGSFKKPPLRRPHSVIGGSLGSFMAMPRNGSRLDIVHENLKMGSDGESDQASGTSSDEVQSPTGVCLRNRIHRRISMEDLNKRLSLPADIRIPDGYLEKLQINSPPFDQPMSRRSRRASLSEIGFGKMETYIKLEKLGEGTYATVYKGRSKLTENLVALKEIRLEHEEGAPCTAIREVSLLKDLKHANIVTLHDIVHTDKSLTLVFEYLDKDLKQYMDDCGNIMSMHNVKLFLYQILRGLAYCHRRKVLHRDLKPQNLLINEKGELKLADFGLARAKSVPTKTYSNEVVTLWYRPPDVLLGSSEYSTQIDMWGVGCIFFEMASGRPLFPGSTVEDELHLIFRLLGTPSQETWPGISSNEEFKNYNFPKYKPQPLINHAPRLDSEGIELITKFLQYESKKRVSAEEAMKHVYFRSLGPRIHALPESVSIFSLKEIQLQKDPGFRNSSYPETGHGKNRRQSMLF

**Q.** Which results are given for CDAN1 (UniProt H3BPZ6)?
**A.** log2 fold change (crizotinib): 0.118; log2 fold change (doramapimod): 0.059; log2 fold change (quisinostat): 0.093; log2 fold change [1]: 0.056

**Q.** What does the source list for CENPV (UniProt Q7Z7K6)?
**A.** log2 fold change (pictilisib): 0.02; log2 fold change (crizotinib): -0.119; log2 fold change [2]: 0.089; log2 fold change (gandotinib): -0.193; log2 fold change (tozasertib): 0.094; log2 fold change (doramapimod): -0.149; log2 fold change (bafetinib): -0.163; log2 fold change [3]: -0.36; log2 fold change (nilotinib): 1.5 (active); log2 fold change [4]: -0.184; log2 fold change [5]: 0.816; log2 fold change (quisinostat): 0.038; log2 fold change (tipifarnib): 0.08; log2 fold change [1]: -0.077

**Q.** With ATG4D (UniProt Q86TL0) as the target, how does the log2 fold change (pictilisib) read?
**A.** -0.054

**Q.** And the log2 fold change (crizotinib)?
**A.** -0.031

**Q.** What about the log2 fold change (duvelisib) of the same target?
**A.** 0.109

**Q.** And the log2 fold change (tozasertib)?
**A.** 0.099

**Q.** And the log2 fold change (doramapimod)?
**A.** -0.072

**Q.** And the log2 fold change (bafetinib)?
**A.** -0.056

**Q.** What about the log2 fold change (dasatinib) of the same target?
**A.** -0.037

**Q.** What about the log2 fold change [6] of the same target?
**A.** -0.57 (active)

**Q.** What about the log2 fold change (quisinostat) of the same target?
**A.** -0.085

**Q.** And the log2 fold change [1]?
**A.** 0.084

**Q.** C1orf131 isoform 5 (UniProt Q8NDD1) was tested. Which log2 fold change (lapatinib) did it give?
**A.** 0.065

**Q.** And the log2 fold change (crizotinib)?
**A.** -0.006

**Q.** And the log2 fold change [2]?
**A.** -0.16

**Q.** What about the log2 fold change (duvelisib) of the same target?
**A.** 0.028

**Q.** And the log2 fold change (gandotinib)?
**A.** 0.076

**Q.** What about the log2 fold change (tozasertib) of the same target?
**A.** 0.03

**Q.** And the log2 fold change (doramapimod)?
**A.** -0.008

**Q.** And the log2 fold change [3]?
**A.** 0.177

**Q.** What about the log2 fold change (nilotinib) of the same target?
**A.** -0.106

**Q.** And the log2 fold change [4]?
**A.** -0.059

**Q.** What about the log2 fold change (dasatinib) of the same target?
**A.** 0.048

**Q.** And the log2 fold change [5]?
**A.** -0.135

**Q.** And the log2 fold change [6]?
**A.** 0.034

**Q.** What about the log2 fold change (quisinostat) of the same target?
**A.** -0.103

**Q.** What about the log2 fold change (tipifarnib) of the same target?
**A.** 0.073

**Q.** What about the log2 fold change [1] of the same target?
**A.** -0.025

**Q.** And the log2 fold change [7]?
**A.** -0.035

**Q.** And the log2 fold change [8]?
**A.** 0.002

**Q.** ATG10 (UniProt Q9H0Y0) was tested. Which log2 fold change (pictilisib) did it give?
**A.** -0.051

**Q.** And the log2 fold change (crizotinib)?
**A.** -0.008

**Q.** What about the log2 fold change [2] of the same target?
**A.** 0.021

**Q.** What about the log2 fold change (duvelisib) of the same target?
**A.** 0.065

**Q.** What about the log2 fold change (gandotinib) of the same target?
**A.** -0.023

**Q.** And the log2 fold change (tozasertib)?
**A.** -0.087

**Q.** What about the log2 fold change (doramapimod) of the same target?
**A.** -0.014

**Q.** And the log2 fold change (bafetinib)?
**A.** 0.012

**Q.** What about the log2 fold change [3] of the same target?
**A.** 0.063

**Q.** And the log2 fold change (nilotinib)?
**A.** -0.064

**Q.** What about the log2 fold change [4] of the same target?
**A.** 0.026

**Q.** And the log2 fold change (dasatinib)?
**A.** 0.043

**Q.** And the log2 fold change [5]?
**A.** -0.16

**Q.** And the log2 fold change [6]?
**A.** -0.068

**Q.** What about the log2 fold change (quisinostat) of the same target?
**A.** 0.015

**Q.** What about the log2 fold change (tipifarnib) of the same target?
**A.** 0.125

**Q.** What about the log2 fold change [1] of the same target?
**A.** -0.01

**Q.** What about the log2 fold change [8] of the same target?
**A.** 0.016

**Q.** With CANX (UniProt D6RHJ3) as the target, how does the log2 fold change (lapatinib) read?
**A.** -0.017

**Q.** And the log2 fold change (nilotinib)?
**A.** -0.055

**Q.** What about the log2 fold change [4] of the same target?
**A.** 0.129

**Q.** What about the log2 fold change [5] of the same target?
**A.** 0.191

**Q.** And the log2 fold change (tipifarnib)?
**A.** 0.126

**Q.** What about the log2 fold change [7] of the same target?
**A.** -0.103

**Q.** CAPNS1 (UniProt K7ES78) was tested. Which log2 fold change (lapatinib) did it give?
**A.** 0.162

**Q.** What about the log2 fold change (crizotinib) of the same target?
**A.** 0.158

**Q.** And the log2 fold change (duvelisib)?
**A.** 0.17

**Q.** And the log2 fold change (doramapimod)?
**A.** -0.08

**Q.** What about the log2 fold change (dasatinib) of the same target?
**A.** -0.027

**Q.** What about the log2 fold change [6] of the same target?
**A.** -0.006

**Q.** What about the log2 fold change (quisinostat) of the same target?
**A.** 0.247

**Q.** What about the log2 fold change [1] of the same target?
**A.** -0.002

**Q.** And the log2 fold change [7]?
**A.** 0.053

**Q.** What about the log2 fold change [8] of the same target?
**A.** -0.099

**Q.** Which log2 fold change [2] does the source give for CAD (UniProt H7BZB3) here?
**A.** 0.069

**Q.** What about the log2 fold change (gandotinib) of the same target?
**A.** 0.036

**Q.** What about the log2 fold change (tozasertib) of the same target?
**A.** -0.062

**Q.** What about the log2 fold change [3] of the same target?
**A.** 0.057

**Q.** And the log2 fold change [8]?
**A.** 0.551 (active)

**Q.** ATXN2 (UniProt F8WB06) was tested. Which log2 fold change (duvelisib) did it give?
**A.** 0.187

**Q.** What about the log2 fold change (dasatinib) of the same target?
**A.** -0.074

**Q.** What about the log2 fold change [6] of the same target?
**A.** -0.053

**Q.** How did the log2 fold change (pictilisib) turn out when CDK17 isoform 2 (UniProt Q00537) was run?
**A.** -0.008

**Q.** And the log2 fold change (crizotinib)?
**A.** 0.026

**Q.** What about the log2 fold change [2] of the same target?
**A.** 0.096

**Q.** What about the log2 fold change (duvelisib) of the same target?
**A.** -0.04

**Q.** What about the log2 fold change (gandotinib) of the same target?
**A.** 0.042

**Q.** What about the log2 fold change (tozasertib) of the same target?
**A.** -0.113

**Q.** What about the log2 fold change (doramapimod) of the same target?
**A.** 0.15

**Q.** What about the log2 fold change (bafetinib) of the same target?
**A.** -0.033

**Q.** What about the log2 fold change [3] of the same target?
**A.** -0.359

**Q.** What about the log2 fold change (nilotinib) of the same target?
**A.** 0.061

**Q.** And the log2 fold change [4]?
**A.** 0.117

**Q.** And the log2 fold change (dasatinib)?
**A.** -0.068

**Q.** What about the log2 fold change [5] of the same target?
**A.** 0.096

**Q.** And the log2 fold change [6]?
**A.** 0.011

**Q.** And the log2 fold change (quisinostat)?
**A.** -0.069

**Q.** What about the log2 fold change (tipifarnib) of the same target?
**A.** -0.423

**Q.** What about the log2 fold change [1] of the same target?
**A.** -0.057

**Q.** What about the log2 fold change [8] of the same target?
**A.** 0.068

**Q.** What does the source list for BCORL1 isoform 3 (UniProt Q5H9F3)?
**A.** log2 fold change (crizotinib): -0.162; log2 fold change [2]: -0.577 (active); log2 fold change (duvelisib): 0.1; log2 fold change (gandotinib): 0.238; log2 fold change (tozasertib): 0.049; log2 fold change (doramapimod): 0.117; log2 fold change [3]: 0.475; log2 fold change (dasatinib): 0.039; log2 fold change [6]: -0.09; log2 fold change (quisinostat): 0.035; log2 fold change [1]: 0.235; log2 fold change [8]: -0.091
